Laboratory results from the supplement of paper PMC5407854, “Inhibitor of ppGalNAc-T3-mediated O-glycosylation blocks cancer cell invasiveness and lowers FGF23 levels” (eLife, 2017).
In all, about 1,700 compounds were measured (“T2 sensor activation Q score (MG/GFP ratio z-score vs DMSO controls)”: median about 0.3, highest 2% from about 1.9 on). What follows is part of a selection rich in the highest values, with near analogues and random picks from the rest.

What follows are compounds tested on ppGalNAc-T2 sensor (assay: T2 sensor activation Q score (MG/GFP ratio z-score vs DMSO controls) (SD units); higher = more sensor activation (inhibition of ppGalNAc-T2 glycosylation)). Conditions: HEK293 sensor cells; 10 µM; 6 h.
Description: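 Cells were treated with compound at 10 uM for 6 h, then MG/GFP ratio was read by flow cytometry (10,000 cells per well, duplicate wells). Q = (R - R_neg)/SD_neg relative to DMSO vehicle controls; the signal rises when the glycosyltransferase is inhibited.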

Row | SMILES | T2 sensor activation Q score
1 | CC1CC(C)(C)C2=NCCN21 (stereo not given) | 1.3
2 | Cc1cc2nc(-c3ccccn3)c(-c3ccccn3)nc2cc1C | 2.4
3 | CC[C@]1(O)C[C@H]2CN(CCc3c([nH]c4ccccc34)[C@@](C(=O)OC)(c3cc4c(cc3OC)N(C=O)[C@H]3[C@@](O)(C(=O)OC)[C@H](OC(C)=O)[C@]5(CC)C=CCN6CC[C@]43[C@@H]65)C2)C1 | 1.4
4 | CC(=O)OCC1OC(COC(C)=O)(c2ccc(C)cc2)C(OC(C)=O)C1OC(C)=O (stereo not given) | 0.15
5 | OCc1nnn(-c2ccccc2)c1CO | 0.8
6 | CCN1CCCC(Sc2nc3c([nH]2)c(=S)n(C)c(=O)n3C)C1 (stereo not given) | 0.45
7 | Cn1ncc2c(Nc3ccc([N+](=O)[O-])cc3)nc(Cl)nc21 | -0.5
8 | C(=N\Nc1nnn(Cc2ccccc2)n1)/c1ccccc1 | 0.5
9 | CCCCOc1ccc(Nc2cc(Cl)ccc2C(=O)O)cn1 | 1.2
10 | Nc1ccc(C(=O)Nc2cccc(N)c2)cc1 | -0.5
11 | Cc1ccc(S(=O)(=O)NNC(=O)C23CCC(CC2)C3)cc1 | 1.95
12 | Clc1nnc(NC2CCCCC2)c(Cl)c1Cl | 0.15
13 | O=c1ccc(Cl)n[nH]1 | 1.45
14 | CC(=O)C1C=CC(C)(C(=O)O)C2C=C(C)C(=O)C(C)(O)C12 (stereo not given) | 0.2
15 | CCC1=C[C@@H]2CN(C1)Cc1c([nH]c3ccccc13)[C@@](C(=O)OC)(c1cc3c(cc1OC)N(C)[C@H]1[C@@](O)(C(=O)OC)[C@H](OC(C)=O)[C@]4(CC)C=CCN5CC[C@]31[C@@H]54)C2 | 1.1
16 | CCSc1nc(O)cc(=O)[nH]1 | -0.9
17 | COc1cc(NC(=O)CCl)ccc(=O)c1 | 0.6
18 | O=S1(=O)CCN(Cc2ccccn2)CC1 | 0.85
19 | COC(=O)C[C@](O)(CCCC(C)(C)O)C(=O)O[C@@H]1C(OC)=C[C@]23CCCN2CCc2cc4c(cc2[C@H]13)OCO4 | 4.5
20 | Clc1ccc(Oc2nc3c(Cl)cccc3s2)cc1Cl | 0.85
21 | O=C(/C=C/c1cccnc1)/C=C/c1cccnc1 | 1.6
22 | CC(=O)Nc1ccc(S(=O)(=O)N/N=c2/sc3ccccc3n2C)cc1N | -0.6
23 | Nc1n[nH]c(-c2ccccc2)n1 | 0.75

Row | SMILES | T2 sensor activation Q score
24 | CCOC(=O)N1CCN(Cc2c(O)ccc3ccccc23)CC1 | -0.05
25 | CC(C)(C)CC(C)(C)N1CNC(=S)NC1 | 0.45
26 | Cc1cccc2cc3cccc(C)c3nc12 | 0.3
27 | O=C(C=Cc1ccc(O)c(O)c1)c1ccccc1O | -0.4
28 | CCCCCC(=O)N1CCCCC1 | -1.85
29 | O=[N+]([O-])c1cccc(/C=C/c2ccccn2)c1 | -1.2
30 | COc1cc2c(cc1OC)C(=O)Cc1ccc3c(c1CN(C)CC2)OCO3 | 1.1
31 | NC(=O)NC(=O)c1nccnc1C(=O)O | -0.2
32 | CC(C)(C)c1ccc(OC(=O)c2ccccc2)cc1 | 0.95
33 | COCC(=O)Oc1cc(-c2ccc(C)cc2C)c(OC(=O)COC)c(-c2ccc(C)cc2C)c1 | 0.9
34 | N#CCCCCN1CCCC1 | -0.65
35 | c1coc(CNc2ncnc3[nH]ncc23)c1 | 0.7
36 | Clc1ccc(Nc2nnc(-c3ccc4c(c3)OCO4)o2)cc1 | -0.7
37 | N#Cc1nnn(-c2ccc(Cl)cc2)c1N | 1
38 | COc1ccc(Nc2cc(Cl)ccc2C(=O)O)cn1 | 2.25
39 | COC(=O)c1cc(C)[nH]c2c(C)cc3nc4ccccc4c3c12 | 0.65
40 | CC(=O)Oc1c(C)c(OC(C)=O)c2c(c1C(C)=O)OC1CC(=O)C(C(C)=O)=C(O)C21C (stereo not given) | -1.8
41 | O=[N+]([O-])c1cc(-c2cccnc2)n[nH]1 | -0.35
42 | O=c1nc(Oc2ccccc2)nc2ncccn12 | 1.9
43 | O=[N+]([O-])c1ccc2c3ccccc3[s+]([O-])c2c1 (stereo not given) | 0.25
44 | O=C1c2cccc(Sc3ccccc3)c2C(=O)c2c(Sc3ccccc3)cccc21 | -0.5
45 | c1ccc(NN(Cc2ccncc2)c2ccccc2)cc1 | 0.95
